Reference: PubChem BioAssay AID1903 (Southern Research Specialized Biocontainment Screening …, 2009)
About 1,200 (0.39%) of roughly 310,000 compounds were called active. The list is a sample of the results. Entries with a potency or affinity are not part of this list. A number with no mark means an inactive call. How the calls were made is not given here.

Molecular target: Large T antigen (Simian virus 40) (UniProt P03070)
Assay: TAg ATPase/helicase activity blockers – biochemical (AID 1903)
Settings: SV40 large T antigen ATPase/helicase inhibition assay; at 20 µM; stronger effect = higher value

Chain of Large T antigen (Simian virus 40) (P03070 whole entry, looked up): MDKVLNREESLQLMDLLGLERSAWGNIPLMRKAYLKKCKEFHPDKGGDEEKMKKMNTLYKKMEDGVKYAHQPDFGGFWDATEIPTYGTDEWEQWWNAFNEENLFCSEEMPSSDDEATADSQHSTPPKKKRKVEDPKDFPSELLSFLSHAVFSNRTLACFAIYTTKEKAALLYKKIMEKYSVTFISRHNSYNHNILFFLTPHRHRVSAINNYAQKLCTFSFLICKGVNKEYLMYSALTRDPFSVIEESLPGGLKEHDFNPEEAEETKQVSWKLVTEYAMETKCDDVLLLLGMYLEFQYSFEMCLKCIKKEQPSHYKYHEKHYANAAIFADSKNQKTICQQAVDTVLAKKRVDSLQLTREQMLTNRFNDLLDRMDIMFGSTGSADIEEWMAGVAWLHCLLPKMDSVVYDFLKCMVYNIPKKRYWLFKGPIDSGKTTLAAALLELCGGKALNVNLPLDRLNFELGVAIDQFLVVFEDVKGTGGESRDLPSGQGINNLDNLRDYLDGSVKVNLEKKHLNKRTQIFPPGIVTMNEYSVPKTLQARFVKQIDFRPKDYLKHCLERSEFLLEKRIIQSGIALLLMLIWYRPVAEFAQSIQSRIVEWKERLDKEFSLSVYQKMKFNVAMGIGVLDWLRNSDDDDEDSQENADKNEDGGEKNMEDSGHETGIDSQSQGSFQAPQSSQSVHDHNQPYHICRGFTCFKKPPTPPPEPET

Which inhibition does the source give for Brc1ccc2[nH]c3c(NCc4ccccn4)ncnc3c2c1 here?
Its inhibition is 4.68%.

Which inhibition does the source give for O=C(Nc1ccccc1)N(Cc1ccccc1)C1=NCCS1 here?
The inhibition was 5.16%.

With O=C(O)COc1ccccc1/C=N/NC(=O)CN1CCN(Cc2ccccc2Cl)CC1 as the molecule, how does the inhibition read?
Its inhibition is 2.27%.

How did the inhibition turn out when CCOC(=O)c1c(NC(=O)/C=C/C(=O)O)sc(C)c1-c1ccc(Cl)cc1 was run?
The inhibition was 47.5%.

Which inhibition does the source give for CCOC(=O)c1c(NC(=O)/C=C\C(=O)O)sc(C)c1-c1ccccc1 here?
Its inhibition is 12.2%.

Which inhibition does the source give for OCCNc1nc(Cl)nc(NCc2ccco2)n1 here?
The inhibition was 3.58%.

With CCOC(=O)CNc1c(-c2ccc(OC)cc2)nc2ccc(Cl)cn12 as the molecule, how does the inhibition read?
The inhibition was 19.4%.

CC(C)c1ccc(Nc2nc(Cl)nc(NCc3ccco3)n2)cc1 was tested. Which inhibition did it give?
Its inhibition is 23.9%.

With COCCNc1c(-c2ccc(O)cc2)nc2ccc(Cl)cn12 as the molecule, how does the inhibition read?
Its inhibition is 25.7%.

Which inhibition does the source give for O=C(Nc1c(-c2ccccc2)nc2ccccn12)c1ccco1 here?
Its inhibition is 19.3%.

With Cc1ccc2[nH]c(=O)c(-c3nc4ccccn4c3NCc3ccco3)cc2c1 as the molecule, how does the inhibition read?
The inhibition was 26%.

For CCOC(=O)CNc1c(-c2ccc(Cl)cc2)nc2cnccn12, which inhibition is on record?
The inhibition was 14.1%.

How did the inhibition turn out when CCOC(=O)CNc1c(-c2ccccc2)nc2ccc(Cl)cn12 was run?
Its inhibition is 13.6%.

Which inhibition does the source give for Cc1ccc(CCNC(=O)C2CCCN(S(=O)(=O)c3cccc4nsnc34)C2)cc1 (stereo unspecified) here?
The inhibition was 4.61%.

Which inhibition does the source give for CN(C)/C=C/C(=O)c1ccc(Cl)c([N+](=O)[O-])c1 here?
The inhibition was 11.3%.

Cc1ccc(-n2nnnc2SCC(=O)Nc2ccc(N3CCN(C)CC3)cc2)c(C)c1 was tested. Which inhibition did it give?
The inhibition was 17.6%.

COc1ccc2[nH]cc(C(=O)CN3CCCCC3)c2c1 was tested. Which inhibition did it give?
Its inhibition is 20.3%.

With O=C(NCCC1=CCCCC1)Nc1ccc2nsnc2c1 as the molecule, how does the inhibition read?
Its inhibition is -1.37%.

Which inhibition does the source give for Cn1c(N)c(C(=O)COC(=O)c2ccc(S(=O)(=O)N3CCCCC3)cc2)c(=O)n(C)c1=O here?
Its inhibition is 2.82%.

Which inhibition does the source give for CCc1noc(C)c1C(=O)Nc1nnc(C2CCCCC2)s1 here?
The inhibition was 16%.

COC(=O)c1c([N+](=O)[O-])c(OC)c(OC)c(OC)c1[N+](=O)[O-] was tested. Which inhibition did it give?
Its inhibition is 2.68%.

With COC(=O)[C@H](CCSC)NS(=O)(=O)c1ccccc1Br as the molecule, how does the inhibition read?
Its inhibition is 24.3%.

With Cc1cccc(NC(=O)c2ccc(NC(=O)CC3SC(N4CCCC4)=NC3=O)cc2)n1 (stereo unspecified) as the molecule, how does the inhibition read?
Its inhibition is 12.5%.

How did the inhibition turn out when CC1CCCN(S(=O)(=O)c2ccc(CN3C(=O)c4cccnc4C3=O)cc2)C1 (stereo unspecified) was run?
Its inhibition is 9.07%.

With CCN1C(=O)/C(=C\c2ccco2)C(C(=O)OC)=C1C as the molecule, how does the inhibition read?
Its inhibition is 8.18%.

How did the inhibition turn out when CC(C)CN1C(=O)/C(=C/c2ccco2)NC1=S was run?
Its inhibition is 19.9%.

How did the inhibition turn out when CCc1ccc(N2NC(=O)/C(=C/C=C/c3ccco3)C2=O)cc1 was run?
Its inhibition is 22.1%.

O=C1NN(c2ccc(F)cc2)C(=O)/C1=C\C=C\c1ccco1 was tested. Which inhibition did it give?
The inhibition was 19.7%.

How did the inhibition turn out when Cc1cccc(N=C2NC(=O)/C(=C/C=C/c3ccco3)S2)c1C was run?
Its inhibition is 5.68%.

Which inhibition does the source give for CCCCn1c(N)c(N(CC)C(=O)/C=C/c2ccco2)c(=O)[nH]c1=O here?
The inhibition was 5.15%.

Cc1csc2nc(CSc3nc4ccccc4o3)c(Br)n12 was tested. Which inhibition did it give?
Its inhibition is 1.48%.

How did the inhibition turn out when Cc1c[n+]([O-])n(-c2ccc(C(=O)O)cc2)n1 was run?
Its inhibition is 2.23%.

How did the inhibition turn out when O=C(c1cc(=O)c2ccccc2o1)N1CCN(c2cccc(Cl)c2)CC1 was run?
Its inhibition is 8.8%.

With CC(=O)c1cccc(NS(=O)(=O)N2CCOCC2)c1 as the molecule, how does the inhibition read?
Its inhibition is 9.29%.

How did the inhibition turn out when O=C(CCCc1ccccc1)Nc1cccnc1Cl was run?
Its inhibition is 10%.

How did the inhibition turn out when O=[N+]([O-])c1cccc(CN2CCN(c3cccc4[nH]ccc34)CC2)c1 was run?
Its inhibition is 27.1%.

With O=C(c1c(Cl)cccc1Cl)N1CCN(c2cccc3[nH]ccc23)CC1 as the molecule, how does the inhibition read?
The inhibition was 23.6%.

How did the inhibition turn out when Cc1ccc(S(=O)(=O)N2CCC(C(=O)NNC(=O)c3ccc(F)cc3)CC2)cc1 was run?
Its inhibition is 7.95%.

Which inhibition does the source give for Cc1ccc(C)c(CSc2nnc(-c3ccccn3)n2N)c1 here?
The inhibition was 4.69%.

COc1ccc(-n2c(=O)c3c4c(sc3n3c(=S)[nH]nc23)CCCC4)cc1 was tested. Which inhibition did it give?
The inhibition was 2.8%.

With CCSc1nnc2n(-c3ccc(OC)cc3)c(=O)c3c4c(sc3n12)CCCC4 as the molecule, how does the inhibition read?
Its inhibition is 2.78%.

Which inhibition does the source give for Cc1cccc(-n2c(=O)c3c4c(sc3n3c(=S)[nH]nc23)CCC4)c1 here?
The inhibition was 34.1%.

Which inhibition does the source give for COc1ccccc1-n1c(=O)c2c3c(sc2n2c(=S)[nH]nc12)CCC3 here?
The inhibition was 30.3%.

How did the inhibition turn out when Cc1nnc2n(-c3ccccc3)c(=O)c3c4c(sc3n12)CCCC4 was run?
The inhibition was 4.53%.

For CSc1nnc2n(-c3ccccc3)c(=O)c3c4c(sc3n12)CCC4, which inhibition is on record?
Its inhibition is 3.42%.

How did the inhibition turn out when COc1ccccc1C1(O)C(=O)Nc2ccc(C)cc21 (stereo unspecified) was run?
The inhibition was 9.43%.

Which inhibition does the source give for CS(=O)(=O)N1CCN(c2ncnc3c2cnn3-c2ccccc2)CC1 here?
The inhibition was 1.55%.

With CC1=CC(=C(C#N)C#N)C=C(C)N1CCN1CCN(C(=O)Nc2ccc(Cl)c(Cl)c2)CC1 as the molecule, how does the inhibition read?
Its inhibition is 3.99%.

Cc1ccc(C)n1-c1sc2c(c1C#N)CCCC2 was tested. Which inhibition did it give?
The inhibition was 7.49%.

Which inhibition does the source give for Cc1cc(/C=C2/NC(=O)NC2=O)c(C)n1-c1sc2c(c1C#N)CCCC2 here?
The inhibition was 17.3%.

Which inhibition does the source give for CCOC(=O)N1CCC(N2CCN(S(=O)(=O)c3ccc(OC)cc3)CC2)CC1 here?
The inhibition was 4.73%.

For COc1ccc(OC)c(-n2c(SCC(=O)Nc3cc(C)on3)nnc2-c2c[nH]c3ccccc23)c1, which inhibition is on record?
The inhibition was -1.81%.

CCN1CC2([N+](=O)[O-])CC=C(OC)C([N+](=O)[O-])(C1)C2 (stereo unspecified) was tested. Which inhibition did it give?
The inhibition was -0.47%.

Which inhibition does the source give for N#CCn1c(Cc2ccccc2)nc2ccccc2c1=O here?
The inhibition was 10.6%.

How did the inhibition turn out when CN(C)Cc1nc2ccccc2c(=O)n1CC#N was run?
The inhibition was 8.3%.

With O=Cc1cn(-c2ccccc2)nc1-c1ccc(F)cc1 as the molecule, how does the inhibition read?
Its inhibition is 3.65%.

For Cc1ccc2c(c1)N(C(=O)CCC(=O)N1CCCCC1)CCO2, which inhibition is on record?
The inhibition was 9.22%.

For N#Cc1c(-c2ccccc2)cc(-c2ccccc2)[nH]c1=O, which inhibition is on record?
Its inhibition is -4.42%.

How did the inhibition turn out when COc1ccc(-c2cc(-c3ccco3)[nH]c(=O)c2C#N)cc1 was run?
Its inhibition is 33.2%.

With COc1ccc(-c2cc(-c3ccco3)[nH]c(=O)c2C#N)cc1OC as the molecule, how does the inhibition read?
Its inhibition is 33.5%.

With N#Cc1c(-c2cccc(Br)c2)cc(-c2ccco2)[nH]c1=O as the molecule, how does the inhibition read?
The inhibition was 4.79%.
